Experimental data from the supplement of paper PMC3724861.
This is one part of a sample in which hits are shown more often than they occur. No count for the full screen is at hand. Unmarked numbers belong to inactive results.

Tested on: T1, Caupolican (Caup) homeodomain DNA-binding domain
T1 sequence: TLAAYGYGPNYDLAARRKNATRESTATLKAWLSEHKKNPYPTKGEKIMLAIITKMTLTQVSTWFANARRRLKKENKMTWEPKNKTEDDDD
Assay: PBM E-score (8-mer, recovered from the published 9-mer minima) (E-score (dimensionless, -0.5 to 0.5)); Drosophila protein; higher = stronger relative binding preference, active = 0.31 or more
In short: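 Caup's homeodomain DNA-binding domain (residues 214-303) was made by in vitro transcription and translation and applied at 100 nM to custom-designed protein binding microarrays. Each value is an enrichment score that gives relative binding preference for a short DNA word, with higher meaning stronger. The 8-mer values were recovered from published 9-mer scores, each of which was the minimum of its two constituent 8-mer scores. A cutoff of 0.31 marks candidate sites.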

In order of falling “PBM E-score” value:
1. CGTTGTTA  0.305
2. ACGACATA  0.299
3. ATACACGG  0.299
4. AAGATGTA  0.298
5. CGATGTTA  0.297
6. CTACACGA  0.295
7. AGATGTTA  0.286
8. AGATGTTC  0.286
9. GGTACACA  0.28
10. AGTTGTAA  0.279
11. GTTATGTA  0.276
12. ATACACGC  0.275
13. ACACAATG  0.273
14. CAATGTTA  0.269
15. AGTTGTTA  0.266
16. CGTTGTAA  0.261
17. ACGATGTC  0.261
18. AGTACAAA  0.26
19. ACGACATC  0.26
20. CGTACACA  0.255
21. ACACGATC  0.254
22. AGGACAAG  0.254
23. ACACGACT  0.251
24. CTGATGTA  0.251
25. CCCGTGTA  0.25
26. CGATGTTC  0.249
27. AAATGTTC  0.247
28. CAGATGTA  0.247
29. TTTACAAA  0.245
30. GTACACCA  0.238
31. GAATGTTA  0.234
32. AGGACATC  0.233
33. AAGACATA  0.229
34. AACACAAG  0.228
35. ATTATGTC  0.227
36. CTTATGTC  0.224
37. GCGACAAC  0.224
38. ACCTGTTA  0.222
39. GGTTGTAC  0.222
40. CAATGTTC  0.218
41. GACACAAC  0.216
42. ACACGACC  0.215
43. ACACGTCG  0.212
44. CTGATGTC  0.212
45. AACACAAA  0.207
46. CGTACACC  0.205
47. GGATGTTA  0.204
48. AGATGTTG  0.203
49. ACACGTCT  0.203
50. AAATGTTG  0.201
51. ACATAAGG  0.2
52. CCGACAAC  0.198
53. ATTATGTG  0.197
54. GAACACCA  0.195
55. ACGACAAA  0.194
56. ATTATTAA  0.191
57. CTGTTATA  0.187
58. AGCAACAC  0.186
59. ACGACAAT  0.186
60. AAGTTATG  0.185
61. CATATTTA  0.178
62. ACACGAAG  0.174
63. AGTAGTAA  0.168
64. AATCATGA  0.164
65. AAATATGA  0.164
66. AAGTTATA  0.163
67. ACAATTCG  0.163
68. ACATTTTC  0.161
69. CCGATGTA  0.159
70. ATGATGAA  0.158
71. TCTACACA  0.157
72. ATATACTG  0.156
73. CATGACAG  0.151
74. CATGGGAC  0.151
75. CCCGTGTC  0.145
76. CGTAGTAA  0.145
77. TAGCAAGA  0.142
78. AATGATAA  0.141
79. CACACAAC  0.14
80. AGTACCAA  0.128
81. AAGCATGC  0.122
82. TATTGAAA  0.117
83. CTACTCAA  0.116
84. ACCGTGTG  0.115
85. ACACGAGG  0.111
86. AATCGTGC  0.105
87. CTGTTATC  0.103
88. AATCGTGA  0.102
89. AAAAGCAT  0.1
90. AATCATGG  0.0994
91. TCGCAACA  0.0932
92. AGGTTATA  0.0929
93. ATGATGTG  0.0894
94. ACACTCTA  0.0891
95. GGGATTAC  0.0873
96. GTGATGAA  0.0845
97. CAGAACAG  0.0845
98. ACTATCAG  0.083
99. GGTTGTGA  0.0824
100. AACCACAC  0.0803
101. GATAGATA  0.08
102. TCAACGAA  0.0771
103. AAGACATT  0.0764
104. ACGAGGTG  0.0761
105. AAACGTGA  0.0748
106. ACGAGTGC  0.0719
107. AGTTTTGA  0.0657
108. ATGATGGA  0.0619
109. CTCATAAG  0.0492
110. ATTAGGAA  0.0485
111. AGACTGTG  0.0481
112. CATTTTGA  0.0478
113. AGGTTATG  0.044
114. GATTTGCA  0.0416
115. CCACGATA  0.0391
116. CGTACCAA  0.0356
117. AACCATGC  0.0352
118. CTATACGA  0.0334
119. AATGGATA  0.0292
120. GATGCCTA  0.0242
121. GCAGTCTA  0.0232
122. CAGTTCTA  0.0212
123. CGTCTGTC  0.0202
124. ACGTTATC  0.0197
125. AACCATGG  0.0193
126. AGCGTCGA  0.017
127. GCACAATA  0.0168
128. AATCCCTA  0.0149
129. AAGCATGG  0.00906
130. CATCCTGA  0.007
131. CATTTCAG  0.00691
132. AAGCTGTG  0.00524
133. AAATATGC  0.00511
134. ACCGTGCA  0.00395
135. ATAGTCCG  0.00249
136. ACGCGACT  0.0019
137. AGATGCAC  -0.00186
138. AGAGATGA  -0.00602
139. AAGATTGC  -0.00712
140. AGCACTGA  -0.0101
141. CGTATAGC  -0.0127
142. GCGTTATA  -0.0159
143. ATCGCTTG  -0.0165
144. ATCCCGAC  -0.0204
145. ATGGACGG  -0.0288
146. ATAGTTCC  -0.029
147. GCTTATAC  -0.034
148. GAGTAACC  -0.034
149. ACCTGGAC  -0.0342
150. CTGCGTGA  -0.0361
151. GATTCGGC  -0.0366
152. CGTAAACG  -0.0383
153. GCAGGTTA  -0.0457
154. AGACGCGC  -0.0474
155. AAACGTGG  -0.051
156. AGCTTCAC  -0.0515
157. AGTGCGGA  -0.0562
158. AGACGTGG  -0.0599
159. AAGTAGCG  -0.0607
160. AGGCAAGC  -0.0636
161. ACTGCCTG  -0.0684
162. CGTTAAGC  -0.0697
163. CCATATGG  -0.073
164. AGCGGTTA  -0.0759
165. ATAGCCTC  -0.0831
166. CGCTAGAC  -0.0864
167. ATGCTCGC  -0.0878
168. GCCGTGAA  -0.0891
169. GAGACACC  -0.0907
170. CCTCCAAG  -0.0978
171. TCCAGTCA  -0.102
172. CCAGTCAG  -0.104
173. ACCGTGGA  -0.107
174. AGATCGCC  -0.108
175. AAGTTCGC  -0.11
176. AGCGTTCG  -0.141
177. CCACAGCC  -0.141
178. GACCTCTA  -0.142
179. CGGTTCAA  -0.15
180. AGATCGGC  -0.152
181. GAGCCTCA  -0.214
182. CGTCCGGC  -0.219
183. AAAGCCCC  -0.238

For ACCGTGTC, the “PBM E-score” value was 0.312 (active).
GCCGTGTA was tested, and the “PBM E-score” value was 0.341 (active).
For ACCGTGTA, the “PBM E-score” value was 0.359 (active).
For ACATGTTA, the “PBM E-score” value was 0.452 (active).
In the case of CCATGTTC, the “PBM E-score” value is reported as 0.368 (active).
With ACATGTTG the “PBM E-score” value was 0.453 (active).
GCATGTTA was tested, and the “PBM E-score” value was 0.397 (active).
For ACATGTTC, the “PBM E-score” value was 0.455 (active).
For CCATGTTA, the “PBM E-score” value was 0.406 (active).
With TGTAGTAA the “PBM E-score” value was 0.376 (active).
With GGTTGTTA the “PBM E-score” value was 0.324 (active).
With TGTTGTAA the “PBM E-score” value was 0.377 (active).
In the case of GGTTGTAA, the “PBM E-score” value is reported as 0.333 (active).
With ACACAATA the “PBM E-score” value was 0.31 (active).
In the case of ACACGTCA, the “PBM E-score” value is reported as 0.325 (active).
With ACACGACA the “PBM E-score” value was ≥ 0.386 (active).
With ACACGATA the “PBM E-score” value was 0.322 (active).
For ACACGATG, the “PBM E-score” value was 0.347 (active).
With TGTACCAA the “PBM E-score” value was 0.312 (active).
With TGTACAAA the “PBM E-score” value was 0.384 (active).
With CGTACACG the “PBM E-score” value was 0.341 (active).
For TGTACACA, the “PBM E-score” value was 0.407 (active).
For ATGTTATC, the “PBM E-score” value was 0.351 (active).
In the case of ATGTTATG, the “PBM E-score” value is reported as 0.338 (active).
In the case of ATGTTATA, the “PBM E-score” value is reported as 0.381 (active).
For GTGTTATA, the “PBM E-score” value was 0.334 (active).
For ATGATGTA, the “PBM E-score” value was ≥ 0.383 (active).
ACGATGTA was tested, and the “PBM E-score” value was 0.36 (active).
In the case of ATGATGTC, the “PBM E-score” value is reported as 0.312 (active).
In the case of GTGATGTA, the “PBM E-score” value is reported as ≥ 0.383 (active).
For GAGATGTA, the “PBM E-score” value was 0.329 (active).
CTTATGTA was tested, and the “PBM E-score” value was 0.345 (active).
For ATTATGTA, the “PBM E-score” value was 0.327 (active).
ACGACAAC was tested, and the “PBM E-score” value was 0.339 (active).
For ACGACATG, the “PBM E-score” value was ≥ 0.416 (active).
For AAGACATG, the “PBM E-score” value was 0.381 (active).
With AGGACATG the “PBM E-score” value was 0.38 (active).
For ACGACAAG, the “PBM E-score” value was ≥ 0.317 (active).
AACACAAC was tested, and the “PBM E-score” value was ≥ 0.339 (active).
AACACAAT was tested, and the “PBM E-score” value was ≥ 0.319 (active).
In the case of AAGCATGT, the “PBM E-score” value is reported as 0.356 (active).
For AATCATGT, the “PBM E-score” value was 0.42 (active).
With AACCATGT the “PBM E-score” value was 0.347 (active).
With AATCGTGT the “PBM E-score” value was 0.324 (active).
For AAACGTGT, the “PBM E-score” value was 0.31 (active).
AAATATGT was tested, and the “PBM E-score” value was 0.335 (active).
GTACACGA was tested, and the “PBM E-score” value was 0.427 (active).
With ATACACGA the “PBM E-score” value was 0.33 (active).
